Screening results deposited in PubChem by The Scripps Research Institute Molecular Screening Center.
m5-HT2A agonist: mouse HTR2A agonism via beta-arrestin recruitment; P35363; CHO-K1 mHTR2A beta-arrestin complementation, luminescence; percent of 30 µM serotonin response; activation, % at 7.6 µM; 360,000 tested, 0.66% active; AID 624169;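 active means activation above a run cutoff, the mean activation of all tested compounds plus 3 SD, cut at about 14% in these data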;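 further: 0% = plate median of compound wells and 100% = 30 µM serotonin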
Target sequence (P35363 whole entry, looked up): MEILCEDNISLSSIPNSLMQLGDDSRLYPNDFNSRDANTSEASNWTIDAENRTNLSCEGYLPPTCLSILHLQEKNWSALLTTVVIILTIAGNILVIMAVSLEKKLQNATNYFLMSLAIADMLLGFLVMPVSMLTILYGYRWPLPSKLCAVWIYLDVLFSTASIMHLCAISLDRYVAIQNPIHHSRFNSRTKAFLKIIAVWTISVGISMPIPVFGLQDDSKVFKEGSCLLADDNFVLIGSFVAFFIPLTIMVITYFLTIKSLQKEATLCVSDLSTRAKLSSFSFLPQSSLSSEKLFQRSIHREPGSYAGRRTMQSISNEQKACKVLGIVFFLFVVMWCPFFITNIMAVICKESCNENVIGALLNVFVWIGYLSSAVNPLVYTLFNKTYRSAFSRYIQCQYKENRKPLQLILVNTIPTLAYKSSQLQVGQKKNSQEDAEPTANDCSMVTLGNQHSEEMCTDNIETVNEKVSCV
HTR5A inv ag: inverse agonist of human HTR5A in OPRM1-OPRD1 counter-screen; P47898; HTR5A cell line, luminescence, inverse agonism; inhibition, % at 9.3 µM; 340,000 tested, 0.083% active; in the data active means inhibition mostly above about 23%, no sharp cut-off; inactive means mostly below about 18%;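 further: 0% = cells with DMSO and 100% = no-cell wells with DMSO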
HTR5A ag ctr: HTR5A agonism, opioid heterodimer counter-screen. P47898. HTR5A agonist assay, luminescence, cell-based. activation, % at 9.3 µM. 340,000 tested, 0.61% active. AID 504692; in the data active means activation mostly above about 9.5%, no sharp cut-off; inactive means mostly below about 7.6%;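 further: 0% = cells with vehicle only and 100% = reference agonist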
OPRM1-OPRD1 inv: inverse agonist of human OPRM1-OPRD1 heterodimerization | inhibition, % at 9.3 µM | cell-based MOR-DOR heterodimer luminescence, inverse agonism | 340,000 tested, 0.21% active | P35372+P41143; in the data active means inhibition above about 22%, passing the limit was not always enough;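 further: 0% = cells with DMSO and 100% = wells without cells with DMSO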
HGIII-sPLA2 inh: Inhibits HGIII-sPLA2 liposome hydrolysis, primary screen; Q9NZ20; QFRET BODIPY PC-A2 liposome hydrolysis, fluorescence; inhibition, % at 12.2 µM; 370,000 tested, 0.56% active;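 active means inhibition above mean plus 3 SD of compounds lying within the high and low control bounds, cut at about 19% in these data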;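 further: 0% = median of test compound wells and 100% = no enzyme DMSO wells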
MOR-DOR ag: agonists of human mu-delta opioid receptor heterodimerization | 340,000 tested, 0.3% active | AID 504326 | P35372+P41143 | cells, OPRM1-OPRD1 heterodimerization, luminescence | activation, % at 9.3 µM;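 further: 0% = vehicle-treated cells and 100% = reference agonist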
MOR-DOR ag conf: OPRM1-OPRD1 heterodimer agonism, confirmation; shares compounds with MOR-DOR ag; cells, MOR-DOR heterodimerization, luminescence complementation; 830 tested, 45% active; activation, % at 9.3 µM;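 further: 0% = vehicle-treated cells and 100% = reference agonist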
HTR5A ag counter: counter-screen for OPRM1-OPRD1 agonists: human HTR5A agonism; activation, % at 9.3 µM; shares compounds with MOR-DOR ag; 830 tested, 8% active; HTR5A agonist counterscreen, cell luminescence; in the data active means activation above about 17%;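 further: 0% = vehicle-treated cells and 100% = reference agonist response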
* hit, by the source's call. In the library only some 2.2% were active in any assay of this set; here they are far more common. Unless noted, no stated cut-off is given here; in the data, active means activation above about 18%; inactive means the rest.

For COC(=O)c1ccccc1OCc1cccc(C)n1 the results were m5-HT2A agonist -4, HTR5A inv ag -5, HTR5A ag ctr 1, OPRM1-OPRD1 inv -2, HGIII-sPLA2 inh -3 and MOR-DOR ag 0.
For O=c1c2ccccc2n(Cc2ccno2)n1[C@@H](Cc1ccccc1)Cn1cc(C2CCCC2)nn1 the results were HGIII-sPLA2 inh 5.
Screening CN(C)CCCN(C(=O)c1ccc(S(=O)(=O)N2CCCCCC2)cc1)c1nc2c(F)cc(F)cc2s1 returned m5-HT2A agonist -4, HTR5A inv ag 9, HTR5A ag ctr 6, OPRM1-OPRD1 inv -299, HGIII-sPLA2 inh -1, MOR-DOR ag 55*, MOR-DOR ag conf 111* and HTR5A ag counter 0.
For CN(C)C(CNC(=O)c1cc2ccccc2oc1=O)c1ccccc1 (stereo unspecified) the results were m5-HT2A agonist 3, HTR5A inv ag -2, HTR5A ag ctr 2, OPRM1-OPRD1 inv -255, HGIII-sPLA2 inh 4, MOR-DOR ag 31*, MOR-DOR ag conf 133* and HTR5A ag counter -3.
Cc1cccc(NC(=S)NCC(c2cccnc2)N(C)C)c1 (stereo unspecified) was read as m5-HT2A agonist 1, HTR5A inv ag 5, HTR5A ag ctr -1, OPRM1-OPRD1 inv inactive, HGIII-sPLA2 inh 15, MOR-DOR ag 218*, MOR-DOR ag conf 210* and HTR5A ag counter -3.
For CN(C)S(=O)(=O)c1ccc2nc(NC(=O)c3cccnc3)sc2c1 the results were m5-HT2A agonist 1, HTR5A inv ag -7, HTR5A ag ctr 3, OPRM1-OPRD1 inv 8, HGIII-sPLA2 inh 3 and MOR-DOR ag -1.
For O=C(CSc1nc2ccccc2[nH]1)NN=Cc1ccccc1C(=O)O the results were HGIII-sPLA2 inh 11.
`COC(=O)C1=C(C)N(CCCC(=O)O)C(=O)NC1c1ccccc1OS(=O)(=O)c1ccccc1[N+](=O)[O-]` (stereo unspecified) gave m5-HT2A agonist 1, HTR5A inv ag 6, HTR5A ag ctr -2, OPRM1-OPRD1 inv -296, HGIII-sPLA2 inh 4, MOR-DOR ag 51*, MOR-DOR ag conf 47* and HTR5A ag counter 5.
For C[C@H](NC(=O)C[C@@H]1C[C@@H]2c3cc(NC(=O)C4CCC4)ccc3O[C@@H]2[C@@H](CO)O1)c1ccccc1 the results were HGIII-sPLA2 inh 5.
For C[C@@H]1COc2cc(N3CCOCC3)ccc2S(=O)(=O)N1 the results were HGIII-sPLA2 inh 1.
Screening CCOC(=O)c1ccc(/C=N/O)[n+](Cc2ccccc2)c1 returned m5-HT2A agonist -4, HTR5A inv ag -17, HTR5A ag ctr 5, OPRM1-OPRD1 inv 11, HGIII-sPLA2 inh -3 and MOR-DOR ag -2.
Screening CC1=CC(=O)C(C(C)C)=C/C1=N/OS(=O)(=O)c1ccccc1 returned m5-HT2A agonist 0, HTR5A inv ag -64, HTR5A ag ctr 30*, OPRM1-OPRD1 inv inactive, HGIII-sPLA2 inh 12, MOR-DOR ag 205*, MOR-DOR ag conf 83* and HTR5A ag counter 29*.
COc1ccc2c(Cl)c(-c3nnc4n3CCCCC4)sc2c1 was read as m5-HT2A agonist -3, HTR5A inv ag -11, HTR5A ag ctr 4, OPRM1-OPRD1 inv -455, HGIII-sPLA2 inh -7, MOR-DOR ag 81*, MOR-DOR ag conf 15 and HTR5A ag counter 5.
C(#Cc1ccccc1)CN1CCN(c2ccccn2)CC1 was read as m5-HT2A agonist 2, HTR5A inv ag -9, HTR5A ag ctr 2, OPRM1-OPRD1 inv 8, HGIII-sPLA2 inh 1 and MOR-DOR ag -2.
`O=S(=O)(c1c(Cl)cc(Br)cc1Cl)N1CCN(C(=S)NC2CC2)CC1` gave m5-HT2A agonist 4, HTR5A inv ag 1, HTR5A ag ctr 0, OPRM1-OPRD1 inv -413, HGIII-sPLA2 inh -1, MOR-DOR ag 85*, MOR-DOR ag conf 122* and HTR5A ag counter 4.
For COC(=O)NCC(c1ccc2c(c1)OCO2)N1CCN(c2ccc(OC)cc2)CC1 (stereo unspecified) the results were m5-HT2A agonist 4, HTR5A inv ag -3, HTR5A ag ctr 4, OPRM1-OPRD1 inv -422, HGIII-sPLA2 inh 7, MOR-DOR ag 79*, MOR-DOR ag conf 0 and HTR5A ag counter -4.
CCOC(=O)C1(CCc2ccccc2)CCN(Cc2c(O)cccc2OC)CC1 was read as m5-HT2A agonist -6, HTR5A inv ag 6, HTR5A ag ctr -2, OPRM1-OPRD1 inv inactive, HGIII-sPLA2 inh -14, MOR-DOR ag 292*, MOR-DOR ag conf -1 and HTR5A ag counter -8.
`Cc1cc(NC(=O)c2cccc(S(=O)(=O)N3CCOCC3)c2)no1` gave m5-HT2A agonist -3, HTR5A inv ag 3, HTR5A ag ctr -1, OPRM1-OPRD1 inv 11, HGIII-sPLA2 inh 3 and MOR-DOR ag -2.
CC(C)Cn1nc(C(=O)NCc2ccccc2CN2CCCC2)c2ccccc2c1=O was read as m5-HT2A agonist -9, HTR5A inv ag -7, HTR5A ag ctr 3, OPRM1-OPRD1 inv inactive, HGIII-sPLA2 inh -5, MOR-DOR ag 163*, MOR-DOR ag conf 4 and HTR5A ag counter 1.
FC(F)(F)c1cnc(Nc2ccc(N3CCOCC3)cc2)c(Cl)c1 was read as m5-HT2A agonist 0, HTR5A inv ag -23, HTR5A ag ctr 8, OPRM1-OPRD1 inv -171, HGIII-sPLA2 inh 11, MOR-DOR ag 28*, MOR-DOR ag conf 8 and HTR5A ag counter 4.
`CCOC(=O)C1(CC2CCCCO2)CCN(Cc2cc(F)ccc2-n2cccn2)CC1` (stereo unspecified) gave m5-HT2A agonist -1, HTR5A inv ag 0, HTR5A ag ctr -4, OPRM1-OPRD1 inv -298, HGIII-sPLA2 inh -4, MOR-DOR ag 61*, MOR-DOR ag conf 66* and HTR5A ag counter 2.
Screening O=C(Nc1nnc(SCC(=O)N2CCCc3ccccc32)s1)c1ccccc1 returned m5-HT2A agonist 2, HTR5A inv ag -15, HTR5A ag ctr 0, OPRM1-OPRD1 inv 9, HGIII-sPLA2 inh 3 and MOR-DOR ag -2.
`CCCCCCCN(c1ccccc1)[C@@H]1C[C@H]2CCCC(=O)N3CC[C@@H](C1)[C@@H]23` gave m5-HT2A agonist -3, HTR5A inv ag 4, HTR5A ag ctr 1, OPRM1-OPRD1 inv -106, HGIII-sPLA2 inh -1, MOR-DOR ag 19*, MOR-DOR ag conf 0 and HTR5A ag counter 1.
